Among all 220,000 compounds or so, about 2,000 (0.91%) were called active. Inconclusive results (about 2%) are left out. No stated cut-off is given here; in the data, inconclusive means inhibition above about 80% without an active follow-up result; inactive means below that; test concentration not stated here. A selection follows. Potency and affinity values are given separately.
Assay: M. tuberculosis H37Rv growth inhibitors, H37Rv strain (AID 1626);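 further: bacteria incubated seven days before Alamar blue readout; 0% = bacteria only wells and 100% = bacteria with antibiotic wells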
Conditions: active compounds read high, concentration not given here

| SMILES | inhibition |
| --- | --- |
| CCOCCCNC(=O)c1cc2c(=O)n3cccc(C)c3nc2n1C | 1.27% (inactive) |
| c1ccc(-c2ncc3c(ccc4ccccc43)n2)cc1 | 4.61% (inactive) |
| CCOc1ncccc1C(=O)Nc1ccccc1C(=O)NCc1ccc2c(c1)OCO2 | -0.12% (inactive) |
| Cc1ccccc1Nc1nc(N)nc(CSc2nnc(C)n2C)n1 | 3.87% (inactive) |
| NC1=NC(c2ccccc2Cl)n2c(nc3ccccc32)N1 (stereo not drawn) | 7.21% (inactive) |
| CCn1c2ccccc2c2cc(C3N=C(N)Nc4nc5ccccc5n43)ccc21 (stereo not drawn) | -6.84% (inactive) |
| CCOC(=O)C1=C(C)Nc2nc3ccccc3n2C1c1ccccc1 (stereo not drawn) | -9.7% (inactive) |
| Cc1ccc(C2N=C(N)Nc3nc4ccccc4n32)cc1 (stereo not drawn) | -6.16% (inactive) |
| NC1=NC(c2ccc(Cl)cc2)n2c(nc3ccccc32)N1 (stereo not drawn) | 4.44% (inactive) |
| Cc1cccc(C2N=C(N)Nc3nc4ccccc4n32)c1 (stereo not drawn) | -9.29% (inactive) |
| O=C1C2C3CCC(C3NCc3ccccc3)C2C(=O)N1Cc1ccccc1 (stereo not drawn) | -0.18% (inactive) |
| OC(CSc1ccc(F)cc1)CN1CCN(c2ccccc2)CC1 (stereo not drawn) | 2.78% (inactive) |
| Cc1nc(-c2nc(-c3c(C(=O)NNC(=O)Nc4ccccc4)noc3C)cs2)cs1 | 1.03% (inactive) |
| Cc1nc(NC(=O)c2cc(-n3cnnc3)ccc2Cl)ccc1Br | 0.92% (inactive) |
| O=C(NC12CC3CC(CC(C3)C1)C2)c1ccc(=O)oc1 | -2.56% (inactive) |
| O=C(COC(=O)c1ccc(-c2ccc([N+](=O)[O-])cc2)o1)NC(=O)NC1CCCCC1 | 31% (inactive) |
| O=C(NC12CC3CC(CC(C3)C1)C2)c1ccccc1 | 2.5% (inactive) |
| COc1ccc(CC(=O)OCC(=O)NC(=O)NC23CC4CC(CC(C4)C2)C3)cc1 | 0.65% (inactive) |
| CCN(Cc1cc2ccc(C)cc2[nH]c1=O)C(=O)c1cccnc1 | 3.56% (inactive) |
| COCCSc1nnc(NS(=O)(=O)c2ccc(C)cc2)s1 | -4.12% (inactive) |
| O=C(CSc1nnc(-c2ccco2)n1Cc1ccccc1)OC1CCCCC1 | -11.8% (inactive) |

| SMILES | inhibition |
| --- | --- |
| N/C(=N\OC(=O)/C=C/c1ccccc1)c1ccc(Cl)cc1 | 1.43% (inactive) |
| COC(=O)c1cc(C#N)c(N2CCOCC2)nc1C | -9.18% (inactive) |
| O=C(O)c1cc(Cl)ccc1-c1ccc(/C=C/c2cc(C(F)(F)F)[nH]c(=O)n2)o1 | -1.69% (inactive) |
| O=C(O)c1ccccc1-c1ccc(/C=C/c2cc(C(F)(F)F)[nH]c(=O)n2)o1 | -2.38% (inactive) |
| Cc1ccc(S(=O)(=O)Nc2cc(C(C(=O)OC(C)C)C(=O)C(F)(F)F)c(O)c3ccccc23)c(C)c1 (stereo not drawn) | -10.5% (inactive) |
| CCc1nc(N)c(C#N)c(-c2ccc(OC)c(OC)c2)c1C | -2.13% (inactive) |
| O=C(/C=C/c1ccc(OCCCF)cc1)Nc1ccnc(-c2cccnc2)n1 | -6.59% (inactive) |
| COc1ccc(CNC(=O)/C=C/c2ccc(OCCCF)cc2)cc1 | 11.3% (inactive) |
| O=C(Nc1ccc2nc(SCc3ccc(Cl)cc3)sc2c1)c1ccccc1C(=O)N1CCOCC1 | 4.76% (inactive) |
| CC(=O)Nc1ccc2nc(SCC(=O)N3CCOCC3)sc2c1 | 5.08% (inactive) |
| CCCn1c(=O)c(C(=O)NCc2ccc(OC)c(OC)c2)c(O)c2ccccc21 | -0.33% (inactive) |
| COc1ccc(-c2nc(NC(=O)c3nc4nccc(C)n4n3)sc2C)cc1 | -7.46% (inactive) |
| Cc1ccc(-c2nc(NC(=O)c3cc(C(C)(C)C)nn3C)sc2C)cc1Cl | 78.4% (inactive) |
| C1CN(CC2CCN(c3nc4nonc4nc3N3CCSCC3)CC2)CCO1 | -0.53% (inactive) |
| CCCCc1ccc(NC(=O)CC(C)(C)C)cc1 | 5.76% (inactive) |
| CCCCc1ccc(NC(=O)CC(C)=O)cc1 | 77.5% (inactive) |
| CCCCc1ccc(NC(=O)OC)cc1 | 58% (inactive) |
| CCCCc1ccc(NC(=O)N[C@@H](C)C(=O)O)cc1 | 0.78% (inactive) |
| CCN(CC)C(=O)C1=C(C)Nc2ncnn2C1c1cccnc1 (stereo not drawn) | -0.97% (inactive) |
| Cc1nn2c(-c3ccccc3)ccnc2c1-c1ccccc1 | -0.56% (inactive) |
| OCC1OC(n2nnc3ccccc32)C(O)C(O)C1O (stereo not drawn) | -9.39% (inactive) |

| SMILES | inhibition |
| --- | --- |
| Cc1cc(NC(=O)CCl)no1 | 65% (inactive) |
| Cc1cc(NC(=O)CCl)on1 | 0.735% (inactive) |
| CSc1nc(=O)n2cc(C)ccc2n1 | 0.11% (inactive) |
| CCOC(=O)C(NC(C)=O)(Nc1ccc(S(=O)(=O)Nc2cc(C)nc(C)n2)cc1)C(F)(F)F (stereo not drawn) | -6.92% (inactive) |
| Cc1ccc(NC(=O)c2ccc(CSc3ccccn3)cc2)cc1 | 14.1% (inactive) |
| O=C(Nc1ccccc1)c1ccc(CSc2ncccn2)cc1 | 3.69% (inactive) |
| CCOC(=O)C(=CNc1ccc(Oc2cncc(Cl)c2)nc1)C(=O)OCC | 2.61% (inactive) |
| Cc1onc(-c2ccccc2Cl)c1C(=O)Nc1ccc(-n2nncc2-c2ccco2)cc1 | 68% (inactive) |
| O=C(Nc1ccc(-n2nncc2-c2ccco2)cc1)c1ccc(F)cc1 | 0.33% (inactive) |
| Cc1ccc(-c2nnn(CC(=O)N3CCCCC3)n2)o1 | -0.84% (inactive) |
| CC(OC(=O)C1=COCCO1)C(=O)Nc1ccccc1C#N (stereo not drawn) | -7.04% (inactive) |
| CCC(C)NC(=O)Nc1ccc(Br)cc1 (stereo not drawn) | 1.26% (inactive) |
| CC(C)(C)NC(=O)Nc1ccc(Br)cc1 | -1.24% (inactive) |
| COc1ccc(C(=O)/C=C\c2ccc(NC(=O)c3cccs3)cc2)cc1 | -0.27% (inactive) |
| COc1c(Cl)cc(Cl)cc1C(=O)Nc1ccc(NC(=O)c2cccs2)cc1 | 56.1% (inactive) |
| CC1SCC(=O)N(CC(=O)Nc2ccc3c(c2)OCCO3)C1=O (stereo not drawn) | 2.44% (inactive) |
| Nc1nc2ccccc2n1C(=O)CCc1ccccc1 | 0.09% (inactive) |
| Cc1ccc(S(=O)(=O)/N=C(\c2ccc(F)cc2)n2c(C)nc3ccccc32)cc1 | 4.23% (inactive) |
| Cn1c(CNC(=O)c2ccc(F)cc2)nc2ccccc21 | -0.81% (inactive) |
| Nc1nc2ccccc2n1C(=O)c1ccco1 | 2.98% (inactive) |
| O=C(COc1ccc2ccccc2c1)N1c2ccccc2Sc2ccccc21 | 2.2% (inactive) |

— PubChem BioAssay AID1626 (SRMLSC, 2009)
